From PubChem BioAssay (NCI) come the findings set out here.

Values joined by “and” are separate entries in the source; they are usually repeats but may differ in a detail not shown here. Equal values may be shown once. About 79,000 compounds went through this panel and 15% of them were active in at least one assay; those are over-represented in the sample as a whole. Where a structure was tested more than once in an assay, its records may differ in their call. Active and inactive are the calls of the source. Rule as the data show it: active = growth inhibition above about 70%; inactive = the rest.

This experiment is described as follows: NCI Yeast Anticancer Drug Screen. Data for the rad50 strain (AID 155).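 Also: 0% = growth of vehicle-only cultures of the same strain.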 To be noted: S. cerevisiae rad50 strain growth inhibition; at 50.0 µM; stronger effect = higher value. The essentials: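 Yeast carrying a defined DNA repair defect were exposed to test compounds, and growth was compared with vehicle-treated controls to give percent inhibition.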
Regarding `CNC(=O)OCc1c(COC(=O)NC)c(C)n(-c2ccc(Cl)c(Cl)c2)c1C`, the growth inhibition is 89.6% (active).
The figure for `COc1ccc2nc(N/N=C/c3sccc3C)cc(C)c2c1` is 85.5% (active); for `CCCCCCCCCCCC[N+](C)(C)Cc1ccccc1` (tested in a mixture with another compound) it is 98% (active) and 99.6% (active) and 97.7% (active).
For the molecule `CC(C)c1ccc(O)c(=O)cc1`, the growth inhibition is 91.8% (active) and 92.7% (active) and 92.8% (active).
For the molecule `O=C(O)/C=C\C(=O)NNc1ccc(Br)cc1`, the growth inhibition was 98.3% (active).
As for `S=c1[nH]nc(Cc2ccccc2)c(=S)[nH]1`, the growth inhibition is 72.6% (active).
Consider `COc1ccc2nc3cccc([N+](=O)[O-])c3c(NCCCO)c2c1`, for which the growth inhibition is 86.8% (active).
On to `CCN(CC)CCSc1c2ccccc2nc2cc(NCC(=O)Nc3ccccc3-c3ccccc3NC(=O)CNc3ccc4c(SCCN(CC)CC)c5ccccc5nc4c3)ccc12`, for which the growth inhibition was 89.5% (active).
Under `Cc1ccc(N(C=O)c2c([N+](=O)[O-])cc([N+](=O)[O-])c3c2=[N+]([O-])CN=3)cc1` stands 71.5% (active).
Turning to `Nc1ccccc1SSc1ccccc1N`, the growth inhibition was 99.4% (active) and 99% (active) and 99.3% (active).
As to `COc1ccc(C(=O)OCCc2ccccc2)cc1`, the growth inhibition was -7.35% (inactive).
As to `COc1ccc(C(=O)NCCN(C)C)c2nc3ccccc3cc12`, the growth inhibition was 82.5% (active).
Regarding `NCC(O)CSCc1ccc(Cl)cc1` (stereo not given), the growth inhibition is 0.9% (inactive).
With `O=c1[nH]c(=O)n(CCCO)cc1F`, the growth inhibition was 34.4% (inactive).
For the molecule `CCCCCCCCCCCC[N+](C)(C)C`, the growth inhibition is 49.9% (inactive) and 80.2% (active) and 39.5% (inactive).
